Among the data in PubChem BioAssay are composite z-score and z-score values, retold here.

The test system of assay [1] is Wnt5a (protein binding on small-molecule microarray). Description: Wnt5a binders on small-molecule microarray, primary screen, biophysical, 635/667 nm fluorescence (AID 1142).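 Also: fluorescence read at 667 nm with signal to noise per printed feature.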 The settings on record: 635 nm fluorescence, higher = more signal.
Assay [2] is described as follows: cell viability in Huh7 cells, primary screen, cytotoxicity control for HCV replication inhibitor project, CellTiter-Glo luminescence, basal, 48 h (AID 1143).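 Also: Huh7 hepatoma cells carrying a hepatitis C replication reporter with no stimulus; test concentration not given here.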 The note with it: Huh7 HCV replicon, higher = more signal, called active from +8 up or from −8 down.
A short description of assay [3]: P. aeruginosa biofilm formation inhibitors, primary screen, PAO1 strain, BacTiter-Glo luminescence, LB-PBS (AID 1144). The note with it: 12 h, higher = more signal.
A short description of assay [4]: CREB reporter modulators without forskolin, primary screen, cell-based, PC12, CRE-LacZ reporter, unstimulated (AID 1145). The note with it: no forskolin, luminescence, 4.5 h, higher = more signal, called active from +8 up or from −8 down.
The nature of assay [5]: CREB reporter modulators under forskolin, primary screen, cell-based, PC12, CRE-LacZ reporter, forskolin-stimulated (AID 1146).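 Also: PC12 cells with 6xCRE LacZ reporter stimulated by forskolin 10 µM; beta-galactosidase reporter signal reflecting CREB driven transcription.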 The settings on record: luminescence, 4.5 h, higher = more signal, called active from +8 up or from −8 down.
For assay [6], the target named is Streptavidin (Streptomyces avidinii) (UniProt P22629). Put plainly: streptavidin binders on small-molecule microarray, primary screen, artefact control for SMM compound annotation, biophysical, 635/667 nm fluorescence (AID 1147).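 Also: signal reflects streptavidin binding to arrayed compounds as a control protein.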 The settings on record: streptavidin binding, higher = more signal.
Streptavidin (Streptomyces avidinii), sequence (P22629 whole entry, looked up): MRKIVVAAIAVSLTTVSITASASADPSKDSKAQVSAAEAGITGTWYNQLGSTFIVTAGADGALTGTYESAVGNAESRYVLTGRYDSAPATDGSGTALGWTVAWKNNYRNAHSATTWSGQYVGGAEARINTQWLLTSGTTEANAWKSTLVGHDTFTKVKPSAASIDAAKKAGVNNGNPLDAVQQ
A short description of assay [7]: small-molecule binders of probe aInhba, primary screen, biochemical, small-molecule microarray, 635/667 nm fluorescence (AID 1148).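 Also: score merges 667nm spot fluorescence with signal-to-noise for antibody binding to printed compounds.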 The settings on record: higher = more signal.
For assay [8], the target named is Torsin-1A (Homo sapiens) (UniProt O14656). Description: torsin A binders from cell lysate, primary screen, small-molecule microarray, wild-type, 635/667 nm (AID 1149). The settings on record: COS7 hTOR1A-WT lysate, 635 nm fluorescence, higher = more signal.
Torsin-1A (Homo sapiens), sequence (O14656 whole entry, looked up): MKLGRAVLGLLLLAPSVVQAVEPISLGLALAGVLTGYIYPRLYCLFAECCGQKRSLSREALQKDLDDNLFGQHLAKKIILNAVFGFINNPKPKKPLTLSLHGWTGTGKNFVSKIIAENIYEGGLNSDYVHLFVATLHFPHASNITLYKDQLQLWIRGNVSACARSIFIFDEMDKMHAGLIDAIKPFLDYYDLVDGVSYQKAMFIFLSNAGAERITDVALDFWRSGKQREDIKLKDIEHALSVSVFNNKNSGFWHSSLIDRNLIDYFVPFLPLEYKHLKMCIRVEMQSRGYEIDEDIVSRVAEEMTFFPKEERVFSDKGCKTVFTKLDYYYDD
For assay [9] the target is unchanged. Put plainly: small-molecule binders of mutant TOR1A in lysate, primary screen, cell lysate, small-molecule microarray, COS7 lysate, 635/667 nm fluorescence (AID 1150).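 Also: score pools 667 nm emission and signal to noise measuring lysate protein binding.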 The note with it: COS7 hTOR1A mutant lysate, 635 nm fluorescence, higher = more signal.
Assay [10] deals with Sonic hedgehog protein (Shh). Put plainly: small-molecule binders of Shh protein, primary screen, biochemical, small-molecule microarray, 635/667 nm fluorescence (AID 1151).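 Also: Shh protein binding to compounds spotted on small-molecule microarray slides; score combines spot fluorescence intensity with signal-to-noise across triplicate slides.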 The note with it: small-molecule microarray binding, 635 nm fluorescence; higher = more signal.
Assay [11] is described as follows: E. coli DRC41 culture turbidity changes, primary screen, E. coli filamentation inducer project, strain DRC41, OD650, 48 h (AID 1152).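 Also: E. coli MC1000 strain DRC41 lacking acrAB efflux pump and sulA.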 The note with it: E. coli DRC41 (acrAB sulA), higher = more signal, called active from +8 up or from −8 down.
The nature of assay [12]: small-molecule binders of probe aLefty1, primary screen, biochemical, small-molecule microarray, 635/667 nm fluorescence (AID 1153).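 Also: score merges spot fluorescence with signal-to-noise ratio from the scanned slide images.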 The settings on record: higher = more signal.
A short description of assay [13]: PSAC antagonists in infected red cells, primary screen, cell-based, P. falciparum Indochina, OD700, 1 h (AID 1154). The note with it: P. falciparum Indochina infected RBC osmotic lysis, higher = more signal, called active from +8 up or from −8 down.
Assay [14] is described as follows: PSAC antagonists in infected red cells, primary screen, cell-based, P. falciparum Indochina, OD700, 2 h (AID 1155).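 Also: lysis reports solute entry through the parasite surface anion channel PSAC; channel blockers reduce lysis of infected cells.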 The settings on record: P. falciparum Indochina infected erythrocytes, osmotic lysis OD700; higher = more signal, called active from +8 up or from −8 down.
Assay [15] in a line: osmotic lysis modulators in infected erythrocytes, primary screen, PSAC antagonist project, cell-based, P. falciparum Indochina, OD700, 3 h (AID 1156). The settings on record: higher = more signal, called active from +8 up or from −8 down.
Assay [16] is described as follows: PSAC antagonists in infected red cells, primary screen, cell-based, P. falciparum Indochina, OD700, 18 h (AID 1157). The note with it: P. falciparum Indochina infected erythrocytes, osmotic lysis OD700, 18 h; higher = more signal, called active from +8 up or from −8 down.
The nature of assay [17]: modulators of S6 phosphorylation in cells, primary screen, cell-based, A549, cytoblot, luminescence, serum-stimulated (AID 1158).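 Also: serum-stimulated A549 lung adenocarcinoma cells; signal is phosphorylated S6 detected by cytoblot immunostaining with HRP secondary.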 The note with it: A549 phospho-S6 cytoblot, 5 h, higher = more signal.
For assay [18], the target named is NADPH oxidase 2 (Homo sapiens) (UniProt P04839). Description: NOX2-dependent H2O2 signal modulators, primary screen, NOX inhibitor project, cell-based, HEK293-NOX2, PMA-stimulated, Amplex Red fluorescence (AID 1159). Also: test concentration not given here. The note with it: 45 min, higher = more signal, called active from +8 up or from −8 down.
NADPH oxidase 2 (Homo sapiens), sequence (P04839 whole entry, looked up): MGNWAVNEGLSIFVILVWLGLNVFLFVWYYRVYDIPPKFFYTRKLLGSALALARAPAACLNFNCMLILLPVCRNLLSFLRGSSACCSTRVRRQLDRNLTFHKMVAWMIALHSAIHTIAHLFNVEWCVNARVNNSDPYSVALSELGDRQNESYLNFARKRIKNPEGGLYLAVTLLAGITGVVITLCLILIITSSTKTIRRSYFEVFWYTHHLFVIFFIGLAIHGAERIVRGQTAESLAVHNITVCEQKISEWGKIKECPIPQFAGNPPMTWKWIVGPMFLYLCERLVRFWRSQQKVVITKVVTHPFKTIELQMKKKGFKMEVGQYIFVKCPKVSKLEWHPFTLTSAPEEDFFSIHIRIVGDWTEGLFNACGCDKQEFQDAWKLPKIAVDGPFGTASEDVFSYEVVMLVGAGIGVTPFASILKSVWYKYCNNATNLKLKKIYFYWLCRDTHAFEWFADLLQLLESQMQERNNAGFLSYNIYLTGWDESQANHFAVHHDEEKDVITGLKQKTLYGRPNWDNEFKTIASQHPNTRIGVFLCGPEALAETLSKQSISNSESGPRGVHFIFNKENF
Assay [19] deals with NADPH oxidase 4 (Homo sapiens) (UniProt Q9NPH5). Put plainly: NOX4-dependent H2O2 signal modulators, primary screen, NOX inhibitor project, cell-based, HEK293-NOX4, tetracycline-induced, Amplex Red fluorescence (AID 1160). The note with it: 45 min, higher = more signal, called active from +8 up or from −8 down.
NADPH oxidase 4 (Homo sapiens), sequence (Q9NPH5 whole entry, looked up): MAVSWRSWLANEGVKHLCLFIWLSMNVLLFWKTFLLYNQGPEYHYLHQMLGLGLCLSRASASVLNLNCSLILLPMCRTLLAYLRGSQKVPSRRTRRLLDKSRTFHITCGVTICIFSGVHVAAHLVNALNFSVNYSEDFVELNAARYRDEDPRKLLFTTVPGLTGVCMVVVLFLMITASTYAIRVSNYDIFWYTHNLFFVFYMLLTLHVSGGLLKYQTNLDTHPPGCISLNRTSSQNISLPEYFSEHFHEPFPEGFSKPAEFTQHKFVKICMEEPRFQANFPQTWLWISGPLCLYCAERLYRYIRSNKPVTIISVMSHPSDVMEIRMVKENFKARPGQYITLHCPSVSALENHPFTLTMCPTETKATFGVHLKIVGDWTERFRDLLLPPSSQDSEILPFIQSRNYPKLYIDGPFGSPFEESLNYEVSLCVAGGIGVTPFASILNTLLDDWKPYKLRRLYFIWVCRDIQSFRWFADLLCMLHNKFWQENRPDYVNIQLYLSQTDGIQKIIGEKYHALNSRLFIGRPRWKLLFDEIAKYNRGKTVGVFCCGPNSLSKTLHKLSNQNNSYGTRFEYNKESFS
The target of assay [20] is NADPH oxidase 5 (Homo sapiens) (UniProt Q96PH1). Description: NOX5-dependent H2O2 signal modulators, primary screen, NOX inhibitor project, cell-based, HEK293-NOX5, Amplex Red fluorescence (AID 1161). The settings on record: HEK293-NOX5, ionomycin, 45 min, higher = more signal.
NADPH oxidase 5 (Homo sapiens), sequence (Q96PH1 whole entry, looked up): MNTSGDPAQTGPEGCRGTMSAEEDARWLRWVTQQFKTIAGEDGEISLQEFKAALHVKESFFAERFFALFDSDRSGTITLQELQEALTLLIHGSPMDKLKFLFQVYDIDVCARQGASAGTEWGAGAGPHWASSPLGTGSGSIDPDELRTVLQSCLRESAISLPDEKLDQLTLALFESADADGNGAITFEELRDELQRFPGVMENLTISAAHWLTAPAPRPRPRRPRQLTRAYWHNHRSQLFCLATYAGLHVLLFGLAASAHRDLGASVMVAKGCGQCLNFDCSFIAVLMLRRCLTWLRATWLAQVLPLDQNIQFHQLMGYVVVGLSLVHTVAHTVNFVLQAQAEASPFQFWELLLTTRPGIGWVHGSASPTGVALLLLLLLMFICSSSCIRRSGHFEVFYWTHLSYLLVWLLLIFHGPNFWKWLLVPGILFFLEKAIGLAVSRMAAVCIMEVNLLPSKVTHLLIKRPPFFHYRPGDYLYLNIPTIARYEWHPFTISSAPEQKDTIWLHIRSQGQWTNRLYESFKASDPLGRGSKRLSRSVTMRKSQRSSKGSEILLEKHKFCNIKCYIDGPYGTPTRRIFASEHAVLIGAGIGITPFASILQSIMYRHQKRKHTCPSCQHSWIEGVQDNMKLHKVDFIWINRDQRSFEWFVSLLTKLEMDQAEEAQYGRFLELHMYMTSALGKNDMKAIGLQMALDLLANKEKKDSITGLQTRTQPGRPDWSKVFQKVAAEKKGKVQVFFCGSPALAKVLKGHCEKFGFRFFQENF

Structures are written as SMILES. The source made the active and inactive calls. Unless noted, no rule for the calls is given here.

On to `CO[C@H]1O[C@H](CO)[C@@H](OC(=O)Nc2ccccc2)[C@@H]2OC(=O)[C@@H](Cc3ccc4ccccc4c3)C/C=C/C[C@H](Cc3ccc4ccccc4c3)C(=O)O[C@@H]12`, for which the composite z-score in [1] was 0.49; in assay [6], 0.31; in [7], -0.0494; with Torsin-1A (Homo sapiens) [8], 0.643; with Torsin-1A (Homo sapiens) [9], 1.87; in assay [10] it was 0.662. The compound further yielded a composite z-score in [12] of 0.0167. The z-score in assay [2] was -3.61 (inactive); in assay [3], -1.4 (inactive); in assay [4], 0.502 (inactive); in assay [5], -0.757 (inactive); in [11] it was 2.85 (inactive); in assay [13], 2.71 (inactive). For the same compound, the z-score in [14] is -0.0552 (inactive); in assay [15], -1.94 (inactive); in assay [16] it was -1.83 (inactive); in [17], 0.77; in assay [18] it was 0.829 (inactive); in assay [19] it was 0.884 (inactive). This compound gave a z-score in [20] of -0.542.
Take `COCCCNC(=O)[C@@]1(Sc2ccc(C)cc2)CC(=O)N(Cc2ccccc2Cl)[C@@H]1c1ccc(CO)cc1`: the composite z-score in assay [1] is 0.349; in assay [6], 0.584; in assay [7], -0.0331; with Torsin-1A (Homo sapiens) [8], 0.607; with Torsin-1A (Homo sapiens) [9], 0.582; in assay [10] it was 2.02. Moreover, the composite z-score in assay [12] is -0.0011. The z-score in [2] was -4.58 (inactive); in assay [3], -0.915 (inactive); in assay [4], -0.374 (inactive); in assay [5], 1.09 (inactive); in assay [11], 0.864 (inactive); in assay [13], 0.38 (inactive). For the same compound, the z-score in assay [14] is -0.91 (inactive); in [15], 0.712 (inactive); in assay [16], -1.83 (inactive); in [17], 2.14; in assay [18], -2.58 (inactive); in [19], -1.22 (inactive). Also, the z-score in assay [20] is -2.91.
For the compound `COC(=O)C[C@H]1O[C@@H](CCc2ccccc2)[C@@H](C)[C@@H]1[Si](C)(C)c1ccc(OC)cc1`, the composite z-score in assay [1] is 0.0073; in assay [6], -0.604; in assay [7], -0.0963; with Torsin-1A (Homo sapiens) [8], -0.247; with Torsin-1A (Homo sapiens) [9] it was -0.23; in assay [10] it was -0.243. The compound also registered a composite z-score in assay [12] of -0.188. The z-score in assay [2] was -1.76 (inactive); in assay [3], 0.315 (inactive); in assay [4] it was -0.87 (inactive); in [5], -0.687 (inactive); in [11], -0.95 (inactive); in assay [13], 2.54 (inactive). Besides, the z-score in [14] was 0.719 (inactive); in assay [15], -0.0062 (inactive); in assay [16], -0.0887 (inactive); in assay [17], 0.0216; in assay [18], 1.34 (inactive); in [19], -0.0337 (inactive). The compound further displayed a z-score in assay [20] of -2.06.
Regarding `CC(C)[Si](C#CCCCC#N)(O[C@H](c1ccccc1)c1cn(Cc2cccc(Cl)c2)nn1)C(C)C`, the composite z-score was 0.182 in [1]; -0.0708 in assay [6]; 0.0614 in assay [7]; 1.42 in the assay with Torsin-1A (Homo sapiens) [8]; 0.392 with Torsin-1A (Homo sapiens) [9]; 1.21 in assay [10]. Moreover, the composite z-score in assay [12] came to 0.0496. The z-score in assay [2] is -2.2 (inactive); in [3] it was -0.603 (inactive); in assay [4], -0.215 (inactive); in assay [5] it was -0.859 (inactive); in assay [11] it was 1.65 (inactive); in assay [13] it was 0.614 (inactive). The z-score was 1.24 (inactive) in assay [14]; -0.187 (inactive) in assay [15]; 1.04 (inactive) in [16]; 0.573 in assay [17]; -6.2 (inactive) in assay [18]; 0.194 (inactive) in assay [19]. Also, the z-score in assay [20] is 0.528.
